Results filed as inconclusive are left out. Active and inactive are the calls of the source. The call rests on the fitted dose curve; in most records, active means well fitted activation curve with a large enough effect; inconclusive means small, poorly fitted or top-dose-only effect; inactive means no such curve, though single readings can be large or run the other way.
Test: FLuc inhibitory activity for the follow-up compounds in a cell-based assay to assess the activity of miR-21
Conditions: HeLa miR-21-FLuc reporter, luciferase luminescence, 48 h; series mostly up to 38.3 µM
Description: NCGC Assay Overview: Firefly (Photinus pyralis) luciferase is one of the most commonly used transcriptional reporters. It is considered one of the more dynamically responsive reporters - that is, responsive to changes in reporter transcription - as it requires no post-translational modifications and is enzymatically active directly after protein synthesis (Wood, 1998). With no endogenous expression in mammalian cells and without the requirement of external excitation, it offers very little background signal, thus generally providing excellent signal to background for most assays. Previous profiling work to determine the prevalence of compounds that affect FLuc enzymatic activity (PubChem AID 411) identified that ~3% of the MLSMR library (then at ~72K) inhibited FLuc (Auld et al., 2008). […] Of the compounds identified in this profile that inhibited FLuc, 151 compounds were selected for further analysis, in an effort to better understand their mode of inhibiting FLuc. The assay described here was to determine the activity of the compounds in a cell-based firefly luciferase reporter gene assay originally designed to identify antagonists of miR-21. Compounds that inhibit miR-21 or compounds that stabilize FLuc intracellularly are identified as active compounds in the assay.
NCGC Assay Protocol Summary: Reagents: In-house detection reagent: 300mM Tris-HCl, 300mM Trizma base, 300mM MgCl, 1% Triton-X100, 5mM DTT, 500uM Coenzyme A trilithium salt (Sigma #C3019),450uM ATP (Sigma #A7699), 1mM D-luciferin sodium salt monohydrate (Biosynth #L8240) HeLa cells stably expressing firefly luciferase (FLuc) under the control of a CMV promoter (upstream) and a miR-21 binding sequence directly downstream of the gene. These cells endogenously express miR-21. Control compounds used were two known firefly luciferase inhibitors (3-(5-(3-chlorophenyl)-1,2,4-oxadiazol-3-yl)benzoic acid and 5-(2-fluorophenyl)-3-phenyl-1,2,4-oxadiazole), and DMSO. Assay Summary: 6uL of HeLa miR-21-FLuc cells in assay buffer (DMEM, Invitrogen #21063-029; 10% FBS, HyClone #SH30071.03) were dispensed at 2000cells/well (3.3 x 10^5 cells/mL) into Greiner solid-white TC-treated 1536-well plates using a Multidrop Combi (Thermo Fisher Scientific). Plates were incubated for one hour at 37 degree Celsius, 95% humidity, 5% CO2. These assay plates were then treated with 23nL of compound or DMSO using a Kalypsys pin tool, which allows for delivery of a 12-point titration of each compound to the assay plate, with a final compound concentration ranging from approximately ~38uM to 0.2nM. Assay plates were then incubated for 48 hours. After incubation, plates were allowed to come to RT for one hour prior to delivery of 3uL of 3X luciferase detection reagent. After a 15 minute incubation to allow for cell lysis, luciferase activity was measured using a ViewLux CCD imager (PerkinElmer), with an average exposure time of 2-12 seconds.

Potency, inactive:
O=C(Nc1ccccc1C(=O)O)c1cccc(S(=O)(=O)Nc2ccc(Br)cc2)c1
O=C(Cc1ccccc1)Nc1ccc(C(=O)Nc2ccccc2C(=O)O)cc1
O=C(O)c1cccc(NC(=O)c2cccc(S(=O)(=O)Nc3cccc(F)c3)c2)c1
O=C(O)c1cccc(NC(=O)c2cccc(S(=O)(=O)N3CCc4ccccc43)c2)c1
O=C(Cc1ccccc1)Nc1ccccc1C(=O)Nc1ccc(C(=O)O)cc1
CN(C)S(=O)(=O)c1ccc(C(=O)Nc2cccc(C(=O)O)c2)cc1
Cc1ccc(C(=O)Nc2ccc(C(=O)O)cc2)cc1S(=O)(=O)Nc1ccccc1
Cc1ccc(C(=O)Nc2ccc(C(=O)O)cc2)cc1S(=O)(=O)NCc1ccccc1
CC(C)CC(=O)Nc1cccc(C(=O)Nc2ccccc2C(=O)O)c1
O=C(O)c1ccc(NC(=O)c2cc(S(=O)(=O)N3CCCCC3)c(Cl)cc2Cl)cc1
O=C(Nc1ccccc1C(=O)O)c1ccc(NC(=O)C2CCCCC2)cc1

Potency, active:
Nc1ccc(-c2nc3cc(N)ccc3s2)cc1 2.25 µM
Cc1ccc2nc(-c3ccc(NC(=O)CN4CCN(C(=O)c5ccco5)CC4)cc3)sc2c1 4.49 µM
CCOc1ccc2nc(NC(=O)c3cc([N+](=O)[O-])ccc3N3CCOCC3)sc2c1 5.04 µM
O=C(Nc1cccc(-c2nc3ccccc3s2)c1)C1=COCCO1 12.6 µM
COc1ccc2nc(NC(=O)Cc3cccs3)sc2c1 2.83 µM
Nc1ccc(-c2nc3ccc(N)cc3s2)cc1 0.283 µM
Cc1cccc(C(=O)Nc2ccc(-c3nc4ccccc4s3)cc2Cl)c1 12.6 µM
CCOc1ccc2nc(NC(=O)c3cccnc3)sc2c1 1.13 µM
Nc1ccc(-c2nc3ccc(C(=O)O)cc3s2)cc1 0.0142 µM
O=S(=O)(c1ccc(-c2nc3ccccc3s2)cc1)N1CCCC1 2 µM
Cc1ccc2sc(-c3ccc(NC(=O)c4cc(-n5cnnc5)ccc4Cl)cc3)nc2c1 1.79 µM
Cc1c(NC(=O)C(C)(C)C)cccc1-c1nc2ccccc2s1 10 µM
Cn1c(N/N=C/c2cc3ccccc3nc2Cl)nc2ccccc21 0.711 µM
CC(C)c1ccc(C(=O)Nc2ccc(-c3nc4ccccc4s3)c(Cl)c2)cc1 7.98 µM
COc1ccc(Br)cc1C(=O)Nc1ccc(C(=O)O)cc1 7.98 µM
Cc1ccc(S(=O)(=O)N2CCN(C(=O)c3ccccc3-c3nc4ccccc4s3)CC2)c(C)c1 20 µM
NC(=O)Cc1ccc2sc(-c3ccccc3)nc2c1 1.26 µM
COc1ccc2nc(NC(=O)c3ccc([N+](=O)[O-])o3)sc2c1 4.49 µM
Cc1ccc2sc(-c3ccc(N)cc3)nc2c1 0.0504 µM
O=C(Nc1ccc(-c2nc3ccccc3s2)cc1)C1=COCCO1 0.01 µM
COc1ccc2nc(NC(=O)c3cccc(S(=O)(=O)N4CCOCC4)c3)sc2c1 7.11 µM
CCOc1ccc(C(=O)Nc2ccccc2C(=O)O)cc1 1.13 µM
COc1ccc(-c2nc3ccccc3s2)cc1NC(=O)c1ccc(F)cc1 12.6 µM
CCc1noc(C)c1C(=O)Nc1nc2ccc(OC)cc2s1 12.6 µM
O=C(O)c1cccc(NC(=O)c2ccc(COc3ccc(Cl)cc3)cc2)c1 12.6 µM
Cc1ccc2nc(-c3ccc(N)cc3)sc2c1 0.0356 µM
Cc1c(NC(=O)c2cccs2)cccc1-c1nc2ccccc2s1 20 µM
Cc1cccc(C(=O)Nc2ccccc2C(=O)Nc2ccc(C(=O)O)cc2)c1 15.9 µM
Cc1c(C)c2ccc(OCC(=O)Nc3ccccn3)c(C)c2oc1=O 0.0056 µM

Reference: PubChem BioAssay AID602477 (National Center for Advancing Translational Sciences (NCATS), 2012)
